Bioassay records deposited in PubChem BioAssay by National Center for Advancing Translational Sciences (NCATS).
The list is not random: actives were taken first. Their share in the collection is about 1.5%.
Eya2 phos inh – Eya2 (human) phosphatase inhibition | Potency, µM (series often up to 76.9 µM), for the others: at the highest dose activity, negative = inhibition, usual class: inhibitors | O00167 | recombinant Eya2, OMFP fluorescence dephosphorylation (OMFP is methylfluorescein phosphate) | hit rate 0.006% among 330,000; further: potency means the concentration at half of the fitted maximal effect
Target sequence (O00167 whole entry, looked up): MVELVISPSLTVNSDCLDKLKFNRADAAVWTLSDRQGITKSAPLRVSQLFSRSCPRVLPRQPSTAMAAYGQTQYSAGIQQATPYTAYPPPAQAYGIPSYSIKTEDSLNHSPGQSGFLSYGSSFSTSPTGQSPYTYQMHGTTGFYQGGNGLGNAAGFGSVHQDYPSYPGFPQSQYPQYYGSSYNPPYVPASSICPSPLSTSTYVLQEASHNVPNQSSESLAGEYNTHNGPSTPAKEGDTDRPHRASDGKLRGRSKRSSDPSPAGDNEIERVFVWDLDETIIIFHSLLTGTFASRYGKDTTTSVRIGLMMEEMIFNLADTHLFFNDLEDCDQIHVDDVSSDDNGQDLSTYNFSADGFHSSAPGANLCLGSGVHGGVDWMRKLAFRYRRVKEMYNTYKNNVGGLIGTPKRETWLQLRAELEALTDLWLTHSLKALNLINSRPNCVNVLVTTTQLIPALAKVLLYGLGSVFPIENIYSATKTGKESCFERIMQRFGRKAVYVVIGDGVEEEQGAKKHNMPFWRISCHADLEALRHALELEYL
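Eya2 protein (added as 0.2 uM solution) was preincubated with compound for 10 min at ambient temperature in 50 mM HEPES pH 7.5, 50 mM NaCl, 5 uM MgCl2, 0.05% BSA, 1 mM DTT. OMFP (added at 50 uM) then reacted 10 min; fluorescence read at 485/525 nm.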
TrxR1 substrate – substrates of rat thioredoxin reductase 1. O89049. purified TrxR1 substrate turnover, NADPH consumption readout. Potency, µM (series often up to 114 µM), inactives show at the top dose activity change, negative = substrate turnover. hit rate 0.01% among 390,000; further: potency means the concentration at half of the fitted maximal effect; nearly all actives have a fitted effect of over 50% in size
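Rat TrxR1, dispensed at 90 nM, was prereduced with 400 uM NADPH (final) for 5 min at ~22 deg C, then incubated with compound 15 min before 400 uM selenite. A first-read NADPH fluorescence drop versus no-compound background flagged substrates.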
Coupling enz – inhibits coupling enzyme system, counter-screen for aldolase hits; hit rate 0.67% among 290,000; coupling enzyme system counterscreen, AmpLite Red fluorescence; activity change, negative = inhibition, % at 58.2 µM, hits read low; in the data active means activity change below about -30%
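First, compound is pin-transferred into glyceraldehyde-3-phosphate coupling-enzyme reagent at 57.5 uM final and held 10 min at RT. Next, substrate, coupling system and AmpLite Red are added. After 20 min RT, fluorescence (525/598 nm) is read.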
mIDH1 inhibitor – human IDH1 R132H inhibition | O75874 | IDH1-R132H enzyme, NADPH consumption, diaphorase/resazurin fluorescence | Potency, µM (top dose mostly 76.6 µM), inactives show at the top dose activity change, negative = inhibition, actives largely listed as inhibitors | hit rate 0.093% among 390,000 | AID 602179; further: potency means the concentration at half of the fitted maximal effect; nearly all actives have a fitted effect of over 65% in size
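IDH1-R132H (0.5 ug/mL) preincubated 30 min with compound, then NADPH (0.016 mM) and alpha-KG (2 mM) added; 80 min at RT, pH 7.5. Remaining NADPH coupled via diaphorase/resazurin to fluorescence (540/590 nm); concentration-response curves normalized to no-enzyme control.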
TrxR1 inh – rat TrxR1 inhibition; recombinant rTrxR1, NADPH fluorescence consumption, selenite substrate; O89049; hit rate 1% among 390,000; Potency, µM (top dose mostly 114 µM), for the others: top-dose activity change, negative = inhibition, hits mostly inhibitors; AID 588453; further: potency means the concentration at half of the fitted maximal effect; nearly all actives have a fitted effect of over 65% in size
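Rat TrxR1 (90 nM in the dispensed reagent) was pre-reduced with 400 uM NADPH for 5 min at room temperature, then incubated with compound for 15 min. After 400 uM selenite was added, NADPH fluorescence (Ex 340/Em 450 nm) was followed for 8 min.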
* hit, by the source's call; ? = inconclusive; . = not tested or not shown; [ ] = another dose, or the depositor's remark. Unless noted, the call rests on the fitted dose curve; in most records, active means well fitted curve in the direction sought with a large enough effect; inconclusive means small, poorly fitted or top-dose-only effect, or another doubt; inactive means no such curve, though single readings can be large; an effect the other way counts as inactive or inconclusive. On the % scale 0 is the no-effect control and ±100 the full control effect.

SMILES	Eya2 phos inh	TrxR1 substrate	Coupling enz	mIDH1 inhibitor	TrxR1 inh
O=C1CCC(C(=O)N2CCOCC2)CN1Cc1ccc(Cl)cc1 (centres undefined)	15.2%	5.4%	0.2	3.6%	37.1%
COC(=O)c1ccccc1NC1=C/C(=N\S(=O)(=O)c2ccc(C(=O)O)cc2)c2ccccc2C1=O	-0.3%	?	-48.2*	22.8%	?
CC(C)Cc1ccc([C@@H](C)C(=O)NS(C)(=O)=O)cc1	.	.	22.4	.	.
CC[C@H](NC(C)C)[C@H](O)c1ccc(O)c(O)c1	.	.	-35.6*	.	.
CSCC[C@H](NC(=O)CN)C(=O)N[C@@H](CC(=O)O)C(=O)N[C@@H](CO)C(=O)N[C@@H](CC(C)C)C(=O)N[C@@H](C)C(=O)N[C@@H](Cc1ccccc1)C(=O)N[C@@H](CO)C(=O)NCC(=O)NCC(=O)N[C@@H](CC(C)C)C(N)=O	.	.	1.2	.	.
CNc1c(Br)cc(C(O)C2=CCc3ccccc32)cc1Br (centres undefined)	.	9.8%[0.0914 µM]	.	.	28.9%
CS(=O)(=O)c1ncc(Cl)c(C(=O)Nc2ccc3ccccc3c2)n1	0.9%	7.7%	-1.2	15.5%	12.6µM*
COCCn1nnnc1C(c1cc2c(C)cc(C)cc2[nH]c1=O)N1CCCCCC1 (centres undefined)	-2.2%	0.0%	1.5	5.0%	39.8µM*
CCOC(=O)COc1ccc(Br)cc1/C=C\c1[nH]c(=O)[nH]c(=O)c1[N+](=O)[O-]	-1.5%	-8.8%	7.6	?	44.7µM*
CSc1nc(O)c(C(c2ccc(F)cc2)c2c(O)nc(SC)[nH]c2=O)c(=O)[nH]1	.	3.6%	.	-7.3%	?
Cc1cccc(N(Cc2cc(=O)[nH]c3ccccc23)C(=O)CCl)c1	13.4%	10.3%	1.9	1.8%	3.98µM*
O=C(c1ccc(Cl)cc1)C(CN1CCCC1)c1ccccc1 (centres undefined)	-0.2%	9.1%	-1.0	-2.5%	35.5µM*
CN(CC(=O)Nc1cccc(Cl)c1)S(=O)(=O)c1ccc2c(c1)n(C)c(=O)c(=O)n2C	11.2%	-6.7%	.	0.4%	25.1µM*
Oc1cccc(C=NCc2ccccc2)c1O	-19.4%	-13.6%	-37.0*	-1.7%	?
CN(C)CCCN(C(=O)CCOc1ccccc1)c1nc2c(F)cccc2s1	-17.8%	17.8%[57.1 µM]	3.7	6.8%	0.447µM*
Cn1nc(-c2ccccn2)nc2c(=O)n(C)c(=O)nc1-2	-19.1%	35.5µM*	-75.6*	28.8%	?
O=C(Cc1cccs1)N/N=C\c1ccc([N+](=O)[O-])s1	0.9%	-1.8%[57.1 µM]	-4.0	0.0%	?
COc1cc(OC)c(NS(=O)(=O)c2cc3c(cc2C)N(C(C)=O)CCO3)cc1Cl	.	-0.6%	.	-5.0%	24.9%
CCCCN(C(=O)/C=C/c1ccco1)c1c(N)n(CCC)c(=O)[nH]c1=O	1.4%	-13.5%	2.1	-0.9%	-8.2%[57.1 µM]
O=c1cc(-c2cc(O)c(O)c([C@@H]3O[C@H](CO)[C@@H](O)[C@H](O)[C@H]3O)c2)oc2cc(O[C@@H]3O[C@H](CO)[C@@H](O)[C@H](O)[C@H]3O)cc(O)c12	.	.	-0.4	.	.
Cc1ccc(Nc2nnc(SCC(=O)Nc3ncc(S(=O)(=O)c4ccc([N+](=O)[O-])cc4)s3)s2)cc1	5.4%	-6.4%	6.2	4.6%	-8.5%
COC(=O)CC1C(=O)NC2CCCCC2N1C(=O)CCl (centres undefined)	1.8%	6.1%	1.4	0.0%	20µM*
Oc1ccccc1-c1nc2c3ccccc3c3ccccc3c2[nH]1	?	259.8%	-46.6*	15.7%	?
CCCCC/C=C\C/C=C\C/C=C\C/C=C\CCCCCC(=O)NCCCC(=O)O	.	.	-1.8	.	.
Cc1cc2cc(C(c3nnnn3CC3CCCO3)N3CCCc4ccccc43)c(=O)[nH]c2cc1C (centres undefined)	-11.7%	-2.8%	4.0	4.9%	1.3%
SMILES	Eya2 phos inh	TrxR1 substrate	Coupling enz	mIDH1 inhibitor	TrxR1 inh
COc1ccc(N=c2nc(-c3ccccc3)n(-c3ccc(C)cc3)s2)cc1	.	9.9%[0.0914 µM]	.	.	9.1%
O=C1CNC(=O)/C1=C/c1ccc(O)cc1	-5.2%	?	5.2	-0.5%	20µM*
CCOC(=O)C1=C(CC)OC(N)=C(C#N)C1c1cc(OC)ccc1OC (centres undefined)	2.7%	-8.0%	3.1	0.0%	1.6%
Cc1nnc(SCC2=C(C(=O)O)N3C(=O)C(NC(=O)COc4ccc(F)cc4)C3SC2)s1 (centres undefined)	2.5%	-3.7%	.	-2.7%	3.98µM*
COc1ccc(-c2nc3ccc(NC(=O)COC(C)=O)cc3c(=O)n2Cc2ccccc2)cc1COc1ccc(NC(C)=O)cc1	.	-1.2%	.	.	35.5µM*
COc1cccc2c1C(=O)C=C(C)C2=O	-13.6%	15.5%[57.1 µM]	-38.8*	-23.6%	21.3%[57.1 µM]
CCOC(=O)/C=C/C(=O)OCC(=O)Nc1cccc(Cl)c1Cl	-14.8%	1.1%	1.6	-13.1%	14.1µM*
COc1cc2nc(N3CCCN(C)CC3)nc(N)c2cc1OC	.	77.5%	.	.	-16.7%
Cc1ccc(S(=O)(=O)/N=C2\C=C(Nc3cccc(C(=O)O)c3)C(=O)c3ccccc32)cc1	-9.5%	-3.7%	-46.6*	18.0%	-5.6%
CCc1cc(SC#N)cc(CC)c1NC(=O)CCl	3.3%	-10.2%	2.2	?	25.1µM*
C[C@@H](c1ccccc1)N1C(=O)[C@H]2[C@@H]3[C@H](O)C=CC(=O)[C@H]3CC[C@H]2C1=O	.	.	-0.1	.	.
COC(=O)C1(C(=O)OC)CC2=CC(CC2=O)Cc2ccccc2[C@@H]1C[N+](=O)[O-] (some centres undefined)	.	.	0.5	.	.
O=C1CNC(=O)/C1=C/c1ccc(Br)cc1	-2.2%	-18.4%[11.4 µM]	5.1	7.2%	23.1%[11.4 µM]
O=C(CCN1CCCC1Cc1ccccc1)c1ccc2c(c1)OCCO2 (centres undefined)	.	3.2%	-0.2	3.5%	0.316µM*
C(=C1c2ccccc2Oc2ccccc21)c1ccccc1	.	7.6%[0.0914 µM]	.	.	16.1%[0.0914 µM]
CCCN1C(=O)CC(c2ccco2)Sc2ccccc21 (centres undefined)	21.6%	8.8%	4.2	2.5%	?
Cc1ccc(NC(=S)Nc2ccccn2)c(C)c1	0.6%	4.7%[57.1 µM]	0.1	-1.2%	-17.9%[57.1 µM]
